A short description of test [1]: qHTS for differential inhibitors of proliferation of Plasmodium falciparum line HB3 (AID 1886).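 Further: parasites grown with compound for 72 h before SYBR Green readout.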 Further: potency means the concentration at half of the fitted maximal effect. Particulars: Potency: Plasmodium falciparum HB3 proliferation inhibition.
For test [2], the target named is Ferritin light chain (Equus caballus) (UniProt P02791). Kind of test: qHTS Validation Assay for Identification of Novel General Anesthetics (AID 2323). Further: series mostly up to about 77 µM. The gist of the method:
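Competitive displacement of profluorescent 1-aminoanthracene (1-AMA, 50% saturated solution in PBS) from 10 uM horse-spleen apoferritin. Compounds incubated 10 min at room temperature; fluorescence read at 380 nm excitation/535 nm emission, normalized to free 1-AMA and complex, fitted with four-parameter Hill equation.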
(qHTS replaces the single test concentration by a dilution series.)

Test [3] has as its target ATP-dependent DNA helicase Q1 (Homo sapiens) (UniProt P46063). Kind of test: qHTS Validation Assay for Inhibitors of RecQ-Like Dna Helicase 1 (RECQ1) (AID 2353). The gist of the method:
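RECQ1T1 50 nM; forked duplex (20 bp + 30-nt ss tails) 200 nM, ATP 2 mM final; pH 8.0, 2 mM MgCl2, 2.5 ug/ml poly(dI-dC); 15 min compound preincubation; discontinuous kinetic read over 2 h at RT.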

Test [4] has as its target Ubiquitin carboxyl-terminal hydrolase 2 (Homo sapiens) (UniProt O75604). Kind of test: qHTS Validation Assay for Inhibitors of Ubiquitin-specific Protease USP2a Using CHOP2 as the Reporter (AID 463106). The method, boiled down:
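Fluorescence read-out at Ex 485nm/Em 531nm after 60min RT, following addition of 25nM Ub-CHOP2 plus 25nM reporter substrate to USP2 core (10nM) pretreated 30min with compound. Data normalized to NEM full inhibition; concentration-response curves fitted.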

In test [5] the target is DNA polymerase III PolC-type (Bacillus subtilis (strain 168)) (UniProt P13267). Kind of test: qHTS Validation Assay for the Inhibitors of DNA Replication in Gram-Positive Bacteria (AID 485295).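 Further: PicoGreen fluorescence of double-stranded DNA made on primed circular M13 template; series mostly up to about 57 µM.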 The method, boiled down: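 Reconstituted B. subtilis holoenzyme (Pol III, beta clamp, SSB, primase) was preincubated with compound at room temperature, then given single-stranded circular M13Gori plus dNTPs and NTPs. EDTA-containing PicoGreen stopped the reaction, and dsDNA product was read by fluorescence.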

Test [6] concerns the target Tumor susceptibility gene 101 protein (Homo sapiens) (UniProt Q99816). Kind of test: qHTS Validation Assay for Iinhibitors of HIV-1 Budding by Blocking the Interaction of PTAP/TSG101 (AID 485342; calls by dose curve). The gist of the method:
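Tsg101 binding domain (10 uM final) in pH 7.5 HEPES/NaCl/Tween 20/EDTA/TCEP buffer was mixed with pin-transferred compounds, then FITC-labeled PTAP peptide (50 nM final) was added; after 20 min at r.t., fluorescence polarization was read.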

Test [7] addresses Beta-2 adrenergic receptor (Homo sapiens) (UniProt P07550). Kind of test: qHTS validation assay of beta-arrestin-biased ligands of beta2-adrenergic receptor (AID 485366). The gist of the method:
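Compound series up to 46 microM applied to beta2-AR/beta-arrestin Tango cells, 18 hr, 37 degrees C, 5% CO2. Read-out: tTA-driven luciferase luminescence, converted to %Activity; concentration-response curves assigned curve classes.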

Test [8] addresses ATP-dependent 6-phosphofructokinase (Trypanosoma brucei brucei) (UniProt O15648). Kind of test: qHTS Validation Assay to Find Inhibitors of T. brucei phosphofructokinase (AID 485368). Particulars: outcome: dose series up to 57.5 µM. The method, boiled down:
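qHTS format, up to 57 uM. PFK 1.25 nM; F6P 0.5 mM; ATP 0.1 mM; 5 mM MgCl2, 0.01% Tween20, 0.1% BSA; 0.1 M TEA pH 8.0; 45 min RT; ADP-Glo readout; no-enzyme control = full inhibition.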

A short description of test [9]: Cytometric Cell-Based qHTS for Inhibitors of the mTORC1 Signaling Pathway in MEF (Tsc2-/-, p53-/-) Cells (AID 2660).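 Further: Tsc2 and p53 null MEFs carrying empty vector with compound for 24 h; percent of cells above a phospho-rpS6 to PI ratio cutoff in each well; series mostly up to about 38 µM.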 The gist of the method: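 Cells are plated, treated with compound for 24 hrs at 37 degree Celsius, then fixed, blocked and immunostained for phospho-rpS6 Ser235/236. Propidium iodide counterstain follows. Per-well % positive cells is derived from the PI-normalized phospho-S6 signal.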

A short description of test [10]: High Content Imaging Cell-Based qHTS for Inhibitors of the mTORC1 Signaling Pathway in MEF (Tsc2-/-, p53-/-) Cells (AID 2666).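 Further: percent of cells scored positive for phospho-rpS6 Ser235/236 immunostaining by imaging.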 The method, boiled down: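 MEF Tsc2-/- p53-/- (empty vector), DMEM/10% FBS; cpd 24 h 37 °C; PFA fix, Alexa-488 p-rpS6 S235/236 Ab, Hoechst; imaged; rapamycin-defined inhibition; % positive cells/well.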
The nature of test [11]: High Content Imaging Cell-Based qHTS for Inhibitors of the mTORC1 Signaling Pathway in MEF Cells (AID 2667).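 Further: Tsc2-/- p53-/- MEFs stably re-expressing wild-type Tsc2 exposed 24 h; series mostly up to about 38 µM.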 The gist of the method:
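Read-out is the share of phospho-rpS6-positive cells per well, from Hoechst-normalized Alexa-488 Ser235/236 staining imaged on IN Cell. Cells: WT Tsc2-expressing Tsc2-/-, p53-/- MEFs exposed to compound for 24 hrs.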

Test [12] in a line: Cytometry Cell-Based qHTS for Inhibitors of the mTORC1 Signaling Pathway in MEF cells (AID 2668).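 Further: Tsc2-/- p53-/- mouse embryonic fibroblasts stably re-expressing wild-type Tsc2; percent cells positive for phospho-rpS6 Ser235/236 relative to propidium iodide stain; series mostly up to about 38 µM.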 The method, boiled down:
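WT MEFs (Tsc2-/-, p53-/- stably re-expressing WT Tsc2) in DMEM + 10% FBS received compounds 24 hrs after plating, for 24 hrs at 37 degree Celsius. Fixed cells stained with Alexa-488 anti-phospho-rpS6 Ser235/236 and propidium iodide; laser-scanning cytometry read-out.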

Test [13] is described as follows: Validation screen for small molecules that induce DNA re-replication in MCF 10A normal breast cells (AID 463097). Further: nearly all actives have a fitted effect of over 60% in size. Further: potency means the concentration at half of the fitted maximal effect. The method, boiled down:
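Readout: Hoechst nuclear fluorescence intensity, 405 ex / 500-530 em, by scanning plate imager; re-replication scored as increase in nuclei with elevated DNA content. Cells exposed to compound 48 hr, 37 C, 5% CO2 beforehand.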

Test [14] in a line: qHTS Validation Assay to Find Inhibitors of Chronic Active B-Cell Receptor Signaling (AID 485345; active means well fitted curve in the direction sought with a large enough effect in the main read-out, with a control signal flat, not every such curve was filed as active; further: potency means the concentration at half of the fitted maximal effect). The method, boiled down:
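TMD8 ABC-DLBCL cells stably carrying doxycycline-inducible IkappaBalpha–green luciferase fusion plus unfused red luciferase; compounds 46 uM to 3 nM, 4 h at 37C with doxycycline. Corrected green/red luminescence ratio normalized to 10 uM MG-132 and basal cell wells; curves fitted.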

A short description of test [15]: Quantitative high throughput screen for delayed death inhibitors of the malarial parasite plastid, 96 hour incubation (AID 488745). Further: nearly all actives have a fitted effect of over 70% in size. Further: potency means the concentration at half of the fitted maximal effect. The gist of the method: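 Readout is firefly luciferase luminescence from an integrated reporter in P. falciparum; lower signal marks inhibited growth. Cultures at 2% hematocrit and 0.1% parasitemia were treated with compound across two generations (96 h, 37 C, 5% CO2).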

Test [16] in a line: Quantitative high throughput screen for delayed death inhibitors of the malarial parasite plastid, 48 hour incubation (AID 488752). Further: nearly all actives have a fitted effect of over 65% in size. Further: potency means the concentration at half of the fitted maximal effect. The method, boiled down: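 First, compound was pinned into RPMI 1640 medium containing 0.5% Albumax. Next, reporter-parasite-infected erythrocytes were added to 2% hematocrit and 0.1% parasitemia. After 48 h at 37 C under 5% CO2, luciferase detection reagent was added and luminescence read.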

Test [17] addresses Thioredoxin reductase 1, cytoplasmic (Rattus norvegicus) (UniProt O89049). Kind of test: qHTS Assay for Substrates of Mammalian Selenoprotein Thioredoxin Reductase 1 (TrxR1) (AID 488772).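 Further: series mostly up to about 57 µM; a drop in NADPH fluorescence below the no-compound background marks a TrxR1 substrate.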 The method, boiled down:
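In this dual-purpose format, potential substrates are identified from the first fluorescence read after selenite addition, not from the 8-minute delta. Rat enzyme is preincubated with NADPH and then with compound at ~22 deg C.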

Test [18] addresses RecQ-like DNA helicase BLM (Homo sapiens) (UniProt P54132). Kind of test: qHTS Validation Assay for Inhibitors of Bloom's syndrome helicase (BLM) (AID 2364). The method, boiled down: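 50 nM BLM preincubated 15 min at room temperature with compound in pH 8.0 Tris buffer containing 2.5 ug/ml poly(dI-dC); started with 200 nM TAMRA/BHQ-2 forked duplex and 2 mM ATP (final). Unwinding read as TAMRA fluorescence increase, two reads 2 h apart.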

Test [19] in a line: qHTS Assay for Modulators of Human Peripheral Myelin Protein 22 (PMP22) Expression/Activity (AID 1967; active means well fitted curve in the direction sought with a large enough effect in the signal ratio; the % refers to the signal ratio). The method, boiled down:
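MSC80 mouse Schwann cells stably carrying Pmp22 promoter–green click beetle luciferase plus EF-alpha–red luciferase control were dosed for 24h at 37 °C. Dual-colour luminescence was filter-overlap corrected; %Activity came from green/red ratio versus untreated cells.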

Experimental findings from PubChem BioAssay (NCATS) are described below.

Molecules are shown by their SMILES. Results filed as inconclusive are left out. Calls of active or inactive are those of the source. Unless noted, the call rests on the fitted dose curve; in most records, active means well fitted curve in the direction sought with a large enough effect; inconclusive means small, poorly fitted or top-dose-only effect, or another doubt; inactive means no such curve, though single readings can be large; an effect the other way counts as inactive or inconclusive.

Sequence of ATP-dependent DNA helicase Q1 (Homo sapiens) (P46063 whole entry, looked up): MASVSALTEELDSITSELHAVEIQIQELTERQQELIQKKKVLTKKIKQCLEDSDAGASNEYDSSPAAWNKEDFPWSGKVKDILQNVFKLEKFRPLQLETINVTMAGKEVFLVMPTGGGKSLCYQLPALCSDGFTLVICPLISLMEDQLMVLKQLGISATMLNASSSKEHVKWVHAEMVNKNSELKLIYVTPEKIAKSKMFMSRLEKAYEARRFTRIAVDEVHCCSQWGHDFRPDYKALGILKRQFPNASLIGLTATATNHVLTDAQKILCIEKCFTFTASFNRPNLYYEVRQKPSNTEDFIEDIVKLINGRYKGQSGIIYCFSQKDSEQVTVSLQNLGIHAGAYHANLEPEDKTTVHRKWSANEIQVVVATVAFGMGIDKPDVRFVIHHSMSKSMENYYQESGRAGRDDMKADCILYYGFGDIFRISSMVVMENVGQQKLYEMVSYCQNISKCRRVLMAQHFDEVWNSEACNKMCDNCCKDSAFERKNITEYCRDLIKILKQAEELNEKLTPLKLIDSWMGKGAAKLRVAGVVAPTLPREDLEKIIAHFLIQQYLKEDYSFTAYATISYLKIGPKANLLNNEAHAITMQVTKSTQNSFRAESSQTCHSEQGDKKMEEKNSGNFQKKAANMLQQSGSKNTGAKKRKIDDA
Sequence of Thioredoxin reductase 1, cytoplasmic (Rattus norvegicus) (O89049 whole entry, looked up): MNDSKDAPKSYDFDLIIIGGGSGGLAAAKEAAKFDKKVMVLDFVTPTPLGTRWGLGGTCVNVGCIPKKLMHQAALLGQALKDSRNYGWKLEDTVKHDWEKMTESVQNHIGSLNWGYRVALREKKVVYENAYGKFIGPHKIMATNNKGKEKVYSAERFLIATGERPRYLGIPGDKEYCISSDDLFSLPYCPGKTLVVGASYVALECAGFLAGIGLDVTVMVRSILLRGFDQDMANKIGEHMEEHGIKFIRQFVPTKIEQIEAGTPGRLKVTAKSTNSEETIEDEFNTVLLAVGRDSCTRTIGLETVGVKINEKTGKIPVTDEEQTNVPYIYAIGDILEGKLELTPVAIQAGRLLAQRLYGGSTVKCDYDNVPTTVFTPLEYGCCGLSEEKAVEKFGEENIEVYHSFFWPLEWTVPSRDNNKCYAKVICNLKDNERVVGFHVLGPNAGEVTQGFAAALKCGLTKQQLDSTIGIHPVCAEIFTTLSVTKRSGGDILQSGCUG
Sequence of Ferritin light chain (Equus caballus) (P02791 2-175 limits assumed): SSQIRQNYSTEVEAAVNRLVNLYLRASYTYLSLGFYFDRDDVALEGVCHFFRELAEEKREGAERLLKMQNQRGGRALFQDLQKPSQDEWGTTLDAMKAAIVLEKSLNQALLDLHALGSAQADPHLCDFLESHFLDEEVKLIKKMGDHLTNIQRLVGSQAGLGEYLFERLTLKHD
Sequence of ATP-dependent 6-phosphofructokinase (Trypanosoma brucei brucei) (O15648 whole entry, looked up): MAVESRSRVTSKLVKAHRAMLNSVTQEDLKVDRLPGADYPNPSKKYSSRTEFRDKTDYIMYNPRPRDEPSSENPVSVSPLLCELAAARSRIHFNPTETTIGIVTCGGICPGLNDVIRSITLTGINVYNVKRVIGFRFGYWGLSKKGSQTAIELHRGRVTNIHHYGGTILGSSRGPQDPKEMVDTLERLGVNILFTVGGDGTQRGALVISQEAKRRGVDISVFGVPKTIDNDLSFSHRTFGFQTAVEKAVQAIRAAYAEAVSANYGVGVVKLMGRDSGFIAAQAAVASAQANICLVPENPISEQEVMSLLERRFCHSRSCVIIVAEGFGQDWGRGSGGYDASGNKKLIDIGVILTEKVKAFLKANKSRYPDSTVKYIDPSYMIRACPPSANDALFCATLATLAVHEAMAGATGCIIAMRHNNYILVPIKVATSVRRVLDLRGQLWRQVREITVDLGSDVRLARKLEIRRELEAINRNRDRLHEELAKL
Sequence of Ubiquitin carboxyl-terminal hydrolase 2 (Homo sapiens) (O75604 whole entry, looked up): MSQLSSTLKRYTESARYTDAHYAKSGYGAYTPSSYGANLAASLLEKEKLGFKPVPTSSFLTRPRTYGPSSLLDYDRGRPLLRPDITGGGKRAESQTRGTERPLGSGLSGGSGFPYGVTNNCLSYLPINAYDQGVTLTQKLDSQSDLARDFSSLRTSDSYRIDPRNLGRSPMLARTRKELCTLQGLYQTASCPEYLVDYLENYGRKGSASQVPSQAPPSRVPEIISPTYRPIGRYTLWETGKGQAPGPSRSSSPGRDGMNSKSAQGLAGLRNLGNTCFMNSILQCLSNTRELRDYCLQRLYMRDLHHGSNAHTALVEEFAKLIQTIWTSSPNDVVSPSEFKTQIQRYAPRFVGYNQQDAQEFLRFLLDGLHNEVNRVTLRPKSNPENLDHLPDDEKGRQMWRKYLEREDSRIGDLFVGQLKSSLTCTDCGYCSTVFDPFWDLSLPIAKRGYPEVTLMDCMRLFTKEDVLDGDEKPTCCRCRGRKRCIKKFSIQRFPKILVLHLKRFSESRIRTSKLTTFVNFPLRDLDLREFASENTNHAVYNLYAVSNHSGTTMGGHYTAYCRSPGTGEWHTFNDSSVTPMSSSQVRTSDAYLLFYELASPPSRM
Sequence of Tumor susceptibility gene 101 protein (Homo sapiens) (Q99816 whole entry, looked up, the tested form may be a part): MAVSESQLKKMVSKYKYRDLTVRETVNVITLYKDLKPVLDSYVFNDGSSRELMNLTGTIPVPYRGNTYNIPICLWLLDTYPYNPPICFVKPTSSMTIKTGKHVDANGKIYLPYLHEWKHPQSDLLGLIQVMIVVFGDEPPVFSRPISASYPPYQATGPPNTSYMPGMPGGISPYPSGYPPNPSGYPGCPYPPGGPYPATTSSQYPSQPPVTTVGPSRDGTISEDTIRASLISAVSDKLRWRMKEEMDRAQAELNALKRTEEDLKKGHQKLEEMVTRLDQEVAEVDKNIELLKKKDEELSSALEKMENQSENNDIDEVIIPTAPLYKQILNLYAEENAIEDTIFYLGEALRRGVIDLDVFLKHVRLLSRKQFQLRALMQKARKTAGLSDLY
Sequence of DNA polymerase III PolC-type (Bacillus subtilis (strain 168)) (P13267 whole entry, looked up): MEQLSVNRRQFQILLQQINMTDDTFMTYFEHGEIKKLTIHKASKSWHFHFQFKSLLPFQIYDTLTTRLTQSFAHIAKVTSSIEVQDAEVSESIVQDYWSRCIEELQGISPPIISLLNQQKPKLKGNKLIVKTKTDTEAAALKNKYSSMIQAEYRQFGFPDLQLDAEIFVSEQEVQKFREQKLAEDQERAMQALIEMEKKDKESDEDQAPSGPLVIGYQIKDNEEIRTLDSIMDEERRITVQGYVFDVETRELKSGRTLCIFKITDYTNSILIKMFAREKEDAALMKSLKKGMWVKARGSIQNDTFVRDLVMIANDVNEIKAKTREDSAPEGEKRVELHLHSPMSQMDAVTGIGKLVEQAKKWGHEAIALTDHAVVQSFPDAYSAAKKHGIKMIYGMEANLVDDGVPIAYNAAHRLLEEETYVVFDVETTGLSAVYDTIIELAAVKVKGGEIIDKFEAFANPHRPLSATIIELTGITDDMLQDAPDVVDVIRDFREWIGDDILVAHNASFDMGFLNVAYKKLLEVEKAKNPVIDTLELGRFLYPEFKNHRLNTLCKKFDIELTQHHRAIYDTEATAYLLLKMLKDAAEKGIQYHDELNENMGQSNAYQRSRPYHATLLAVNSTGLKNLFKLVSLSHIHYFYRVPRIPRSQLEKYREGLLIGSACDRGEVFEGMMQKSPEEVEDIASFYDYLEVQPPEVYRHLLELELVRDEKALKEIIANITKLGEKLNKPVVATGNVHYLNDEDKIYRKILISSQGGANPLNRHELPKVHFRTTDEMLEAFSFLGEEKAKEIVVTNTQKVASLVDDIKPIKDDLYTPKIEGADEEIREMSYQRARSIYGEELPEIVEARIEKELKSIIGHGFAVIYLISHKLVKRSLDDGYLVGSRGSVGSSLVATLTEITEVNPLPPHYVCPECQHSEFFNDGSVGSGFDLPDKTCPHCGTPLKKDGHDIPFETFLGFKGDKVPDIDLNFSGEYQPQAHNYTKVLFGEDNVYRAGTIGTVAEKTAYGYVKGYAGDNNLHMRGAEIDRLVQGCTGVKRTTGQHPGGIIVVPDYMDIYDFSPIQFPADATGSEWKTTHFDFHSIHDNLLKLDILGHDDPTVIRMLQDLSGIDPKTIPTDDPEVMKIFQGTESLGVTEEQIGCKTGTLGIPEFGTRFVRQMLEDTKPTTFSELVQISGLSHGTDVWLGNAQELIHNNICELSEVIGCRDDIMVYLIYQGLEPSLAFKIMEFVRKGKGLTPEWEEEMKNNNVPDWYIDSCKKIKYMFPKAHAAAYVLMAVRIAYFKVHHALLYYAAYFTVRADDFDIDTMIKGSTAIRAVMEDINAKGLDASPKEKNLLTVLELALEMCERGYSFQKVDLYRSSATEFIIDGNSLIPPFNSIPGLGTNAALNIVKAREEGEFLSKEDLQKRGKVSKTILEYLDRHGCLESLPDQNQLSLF
Sequence of Beta-2 adrenergic receptor (Homo sapiens) (P07550 whole entry, looked up): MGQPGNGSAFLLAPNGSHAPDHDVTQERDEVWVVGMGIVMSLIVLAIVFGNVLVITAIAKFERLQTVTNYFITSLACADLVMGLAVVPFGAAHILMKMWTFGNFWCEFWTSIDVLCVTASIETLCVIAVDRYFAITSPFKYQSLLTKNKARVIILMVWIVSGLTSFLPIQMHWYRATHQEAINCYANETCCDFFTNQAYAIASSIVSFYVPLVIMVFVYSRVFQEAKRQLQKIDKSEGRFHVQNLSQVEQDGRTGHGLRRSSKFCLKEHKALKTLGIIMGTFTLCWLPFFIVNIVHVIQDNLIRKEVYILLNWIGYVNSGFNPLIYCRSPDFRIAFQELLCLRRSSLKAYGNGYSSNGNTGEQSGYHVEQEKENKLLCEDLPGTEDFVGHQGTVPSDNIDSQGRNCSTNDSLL

`O=C1NCN(c2ccccc2)C12CCN(CCCC(c1ccc(F)cc1)c1ccc(F)cc1)CC2`: the Potency in test [1] is 7.08 µM (active). Also, the compound was classed as inactive in [2], in test [4], in test [6], in test [7] and in test [8]. Besides, the Potency entry in test [3] and in [5] was “inactive” in each case.
As to `CCN1CCc2nc(N)oc2CC1`, the Potency entry in test [1], in test [3], in test [10], in test [11], in test [12] and in test [13] was “inactive” each time. For the same compound, the Potency entry in test [5], in test [14], in test [15] and in test [16] was “inactive” each time. For the same compound, the compound was called inactive in test [2], in test [9], in [4], in test [6], in test [7] and in test [8]. In addition, the compound was called inactive in [17].
For `CCO/C([O-])=N/c1c[n+](N2CCOCC2)no1`, the Potency entry in test [1], in test [3], in [10], in test [11], in [12] and in test [13] was “inactive” throughout. Further, the Potency result in test [5], in test [14] and in test [16] was “inactive” in each case. The result in test [2], in test [9], in test [4], in test [6], in [7] and in test [8] was inactive. Besides, the result in [17] was inactive.
`CC1=NS(=O)(=O)c2cc(Cl)ccc2N1`: the Potency entry in test [1], in test [18], in [10], in [11], in test [12] and in [13] was “inactive” throughout. In addition, the Potency result in [5], in [14], in test [15] and in test [16] was “inactive” in each case. The compound was called inactive in test [2], in [9], in [4], in test [6], in test [7] and in [8]. In addition, the compound was classed as inactive in [17].
As to `NC(Cc1ccc(Cl)cc1)C(=O)O` (centres undefined), the Potency entry in [1], in test [3], in [10], in test [11], in [12] and in [13] was “inactive” throughout. The Potency result in test [5], in test [14], in test [15] and in [16] was “inactive” each time. The compound was called inactive in test [2], in test [9], in test [4], in [6], in test [7] and in test [8]. Besides, the compound was classed as inactive in test [17].
In the case of `CN/C(=C\[N+](=O)[O-])NCCSCc1ccc(CN(C)C)o1`, the outcome in test [19], in [2], in [9], in test [4], in test [6] and in test [7] was inactive. Further, the compound was called inactive in [17]. The Potency entry in test [3], in test [10], in [11], in test [12], in test [13] and in [5] was “inactive” each time. Also, the Potency entry in test [14], in [15] and in [16] was “inactive” in each case.
On to `COc1cc(Cc2cnc(N)nc2N)cc(OC)c1OC`, for which the call in [19], in test [2], in test [9], in test [4], in [6] and in test [8] was inactive. In addition, the compound was called inactive in [17]. The Potency result in test [10], in [11], in test [12], in test [13], in [5] and in test [14] was “inactive” throughout. For the same compound, the Potency result in test [15] and in test [16] was “inactive” in each case.
For `COc1ccc(CN(CCN(C)C)c2ccccn2)cc1`, the Potency result in test [1], in test [10], in [11], in test [12], in test [13] and in [5] was “inactive” throughout. Besides, the Potency entry in [14], in test [15] and in test [16] was “inactive” throughout. The call in test [2], in test [9], in test [4], in test [6], in [7] and in [8] was inactive. Also, in test [17], the compound was called inactive.
With `CC1=C(C)C(=O)C(CCCCC#CCCCC#CCO)=C(C)C1=O`, the Potency is 8.91 µM (active) in test [1], 16.4 µM (active) in test [14], 10.4 µM (active) in [15] and 8.28 µM (active) in test [16]. Also, the Potency entry in test [3], in test [10] and in test [5] was “inactive” in each case. Also, the result in test [9], in test [4], in test [6], in test [7] and in test [17] was inactive.
Take `CCOC(=O)C1=C(C)NC(C)=C(C(=O)OC)C1c1cccc(Cl)c1Cl` (centres undefined): the values for the Potency in test [1], in test [13] and in [16] were 12.6 µM (active), 11.2 µM (active) and 11.7 µM (active), respectively. Moreover, the compound was called inactive in test [9], in [6], in test [7], in test [8] and in test [17]. In addition, the Potency result in test [10], in test [11] and in test [5] was “inactive” throughout.
On to `COCCOC(=O)C1=C(C)NC(C)=C(C(=O)OC(C)C)C1c1cccc([N+](=O)[O-])c1` (centres undefined), for which the values for the Potency in [1] and in test [14] were 8.91 µM (active) and 9.2 µM (active), respectively. For the same compound, the Potency entry in test [3], in test [10], in test [11], in [12], in test [13] and in [5] was “inactive” each time. In addition, the result in test [9], in test [4], in [6], in test [7] and in [8] was inactive.
`NCCCNCCSP(=O)(O)O`: the Potency result in test [1], in test [10], in test [11], in test [12], in test [13] and in test [5] was “inactive” throughout. In addition, the Potency result in test [14], in test [15] and in test [16] was “inactive” in each case. The call in test [2], in test [9], in [4], in test [6], in [7] and in [8] was inactive. Further, the result in [17] was inactive.
